The record followed here is PubChem BioAssay AID2314 (National Center for Advancing Translational Sciences (NCATS), 2010).

Out of some 300,000 compounds screened, about 37,000 (12%) were called active. Rule as the data show it: active = max response mostly above about 13% (no sharp cut-off); inactive = mostly below about 14%. For the sample, actives were picked, then their nearest neighbours and some compounds at random.

A short description of this assay: Cycloheximide Counterscreen for Small Molecule Inhibitors of Shiga Toxin. Also: read at 38.3 µM for the half of the compounds with a filed dose; 0% is about no effect. Particulars: cell reporter, cycloheximide protein synthesis inhibition counterscreen; hits give high values. (The purpose of a counterscreen is to sort out artefacts and off-target activity.)
For `COc1cc(/C=C(\C#N)c2nc3ccccc3[nH]2)ccc1O`, the max response was 43.6% (active).
In the case of `O=c1ccc(-c2ccc(S(=O)(=O)Nc3ccccc3)o2)n[nH]1` it was -12.6% (inactive).
The value for `COC(=O)C1=C(C)N(c2ccc(Br)cc2)C(=O)/C1=C\c1ccco1` was 19.6% (inactive); that for `Cc1cccc(NC(=S)Nc2ccc3cn[nH]c3c2)c1` was 7.4% (inactive).
Consider `CCOc1ccccc1NC(=O)COc1ccc(S(=O)(=O)N2CCCC2)cc1`, for which the max response is -2.13% (inactive).
For the compound `COc1cc(NC(=O)C2=CC(c3ccc(C)cc3)=NS(=O)(=O)N2C)cc(OC)c1OC`, the max response is -1.64% (inactive).
The value for `CC(=O)c1cc(C#N)c(SCC(=O)Nc2nccs2)nc1C` was 24.6% (active).
As for `Cc1ccc(NC(=O)CCN2C(=O)c3ccccc3C2=O)cc1C`, the max response is -2.39% (inactive).
Take `Cc1ccc(NC(=O)CN(C)C(=O)COC(=O)C(C)(C)Oc2ccc(Cl)cc2)cc1`: the max response is -3.38% (inactive).
As to `S=C1NC(c2ccccc2)=NCN1c1ccc(Br)cc1`, the max response is 11.3% (inactive).
The value for `Cc1cc(C(=O)NCCc2ccc(Cl)cc2)n(-c2ccccc2)n1` was -0.868% (inactive).
In the case of `Cc1ccc(CC2(O)CCN(CCOc3ccc(O)cc3)CC2)cc1`, the max response is 4.37% (inactive).
Take `COc1ccccc1C(C)NC(=O)Cc1ccsc1` (configuration not stated): the max response was 5.18% (inactive).
As for `NC(=O)Cn1c(=O)oc2ccccc21`, the max response was -2.47% (inactive).
Turning to `Cn1c(=O)c2c(nc(Br)n2CCSc2nc3ccccc3o2)n(C)c1=O`, the max response was -1.28% (inactive).
The value for `CCCn1nc(NC(=O)C(C)C)c2cc3cc(OC)ccc3nc21` was 17% (inactive).
In the case of `CCOc1ncccc1C(=O)NCCc1ccc(OC)cc1` it was -4.4% (inactive); in that of `CO/N=C/c1cn(-c2ccc(Cl)cc2)nn1`, 24.4% (active); in that of `CC1=C(C(N)=O)C(c2ccc(Br)cc2)n2ncnc2N1` (configuration not stated), -0.44% (inactive).
Turning to `O=C(c1ccco1)N1CCN(CCOc2ccccc2)CC1`, the max response was 9.67% (inactive).
In the case of `COc1ccc(NC(=O)CCCNC(=O)Cn2cnc3sc4c(c3c2=O)CCCC4)cc1OC`, the max response is -1.82% (inactive).
In the case of `S=c1[nH]ccn1-c1ccc(Cl)cc1`, the max response was -4.55% (inactive).
Regarding `Cc1nc(C(=O)Nc2ccc(Cl)cc2)sc1C1(C)CC(c2ccccc2)=NO1` (configuration not stated), the max response is 9.03% (inactive).
In the case of `COc1ccc(/C=N/NC(=O)c2cccc(C(F)(F)F)c2)cc1` it was 6.57% (inactive); in that of `NC(=O)Cc1ccc2sc(-c3ccccc3)nc2c1`, 75.6% (active); in that of `O=C1c2ccccc2C(=O)N1CCCc1nc(-c2ccccc2)no1`, 4.56% (inactive).
In the case of `CSc1ccc(C(=O)C2CCCN(C(=O)c3ccc(C)nc3)C2)cc1` (configuration not stated) it was -0.923% (inactive).
For the compound `c1cncc(-c2nnc3n2C2(CCCCC2)Cc2ccccc2-3)c1`, the max response was -1.12% (inactive).
In the case of `Cc1cc(O)c(C(=O)/C=C/c2c(F)c(F)c(F)c(F)c2F)c(=O)o1`, the max response is 35.8% (active).
Regarding `CCN(c1ccccc1)S(=O)(=O)c1ccc(NC(=O)C(C)(C)C)cc1`, the max response was -3.17% (inactive).
Take `COc1ccccc1CCNC(=O)c1cnccn1`: the max response was 12.4% (inactive).
Consider `Cc1cccc(NC(=O)Cn2cc(C(=O)c3ccco3)c3ccccc32)c1`, for which the max response was -2.38% (inactive).
`CCCc1cc(=O)oc2c(C)c(OCC(=O)Nc3ccccn3)ccc12`: the max response is 32.5% (active).
In the case of `O=C(NCc1cccs1)c1cc(-c2ccccn2)nc2ccc(Br)cc12` it was -5.76% (inactive); in that of `COc1ccc(NC(=O)CSc2ncnc3[nH]ncc23)cc1`, 1.38% (inactive).
Turning to `CCCCCCCCCCCCN=C(N)N`, the max response was 13.5% (active).
In the case of `COC(=O)[C@@H]1CC(O)CN1C(=O)C12CC3CC(CC(C3)C1)C2` (some centres not stated) it was -8.25% (inactive).
`COc1ccc(C=C(C#N)C#N)c(CSc2ccccn2)c1`: the max response was -3.44% (inactive).
With `Cc1ccc(S(=O)(=O)/N=C(\N)c2ccc(F)cc2)cc1`, the max response was 6.04% (inactive).
With `Cc1nc2ccc(S(=O)(=O)NC(C(=O)N3CCCCCC3)C(C)C)cc2s1` (configuration not stated), the max response was -2.97% (inactive).
For `Cc1ccc(S(=O)(=O)NCC(=O)Nc2ccc3c(c2)OCCO3)cc1`, the max response was 6.27% (inactive).
In the case of `Cn1c(NC(=O)c2ccccc2)nc2ccccc21`, the max response is 25.8% (active).
In the case of `Cc1ccc(C)c(-n2cc(CN3CCN(C(=O)c4ncn[nH]4)CC3)c(-c3ccccc3)n2)c1`, the max response was -1.39% (inactive).
In the case of `CCOC(OCC)OCC` it was 6.84% (inactive).
Turning to `O=C(Nc1cccc(O)c1)c1ccc(C(=O)c2ccccc2)o1`, the max response is 40.5% (active).
As for `O=C1C[C@@H](c2ccc3ccccc3c2)N1S(=O)(=O)c1ccccc1[N+](=O)[O-]`, the max response was -1.77% (inactive).
Consider `CCc1c(C)nc(N)n2c(SCC(=O)NC3CCCCC3)nnc12`, for which the max response is 11.5% (inactive).
In the case of `CC(CN1CCOCC1)OC(=O)c1ccc(Cl)cc1Cl` (configuration not stated), the max response is 20.3% (inactive).
Turning to `COc1ccc(OC)c(S(=O)(=O)N(C)CC(=O)N2CCN(c3ccccc3)CC2)c1`, the max response was 6.23% (inactive).
For the compound `COc1ccc(CNC(=O)c2c[nH]c3c(OC)cc(OC)cc3c2=O)cc1`, the max response was 2.74% (inactive).
For `CC(=O)Nc1cccc(/C(C)=N/NC(=O)c2c(-c3ccccc3Cl)noc2C)c1`, the max response was 0.404% (inactive).
Turning to `CC(=O)Nc1c2c(nn1-c1ccc(C)cc1C)CS(=O)C2` (configuration not stated), the max response is -1.87% (inactive).
Consider `Nc1nonc1-n1nnc(C(=O)N/N=C\c2ccncc2)c1CN1CCCCC1`, for which the max response was -1.14% (inactive).
The value for `Cc1ccc(O)c(CNc2nc3ccccc3[nH]2)c1` was 19.7% (active); that for `CCOc1ccc(C(O)Cn2c(=N)n(CCN3CCCCC3)c3ccccc32)cc1` (configuration not stated) was -4.27% (inactive); that for `Cc1cc(C)cc(NS(=O)(=O)c2ccc(Oc3ncc(C(F)(F)F)cc3Cl)cc2)c1` was -3.33% (inactive).
Turning to `COc1ccc(/C=C/C(=O)Nc2ccc3c(c2)OCCO3)cc1OC`, the max response is 34.3% (active).
In the case of `COc1cc2ccccc2cc1C(=O)Nc1ccc(N2CCOCC2)cc1`, the max response is 8.83% (inactive).
For the compound `COc1ccc(NC(=O)c2cccc(NC(=O)c3ccco3)c2)c(OC)c1`, the max response was -3.4% (inactive).
In the case of `CCNC(=O)N1c2ccccc2Sc2ccccc21`, the max response is -0.857% (inactive).
As to `O=C(CN1C(=O)c2cccc3cccc1c23)Nc1ccccc1`, the max response is -0.618% (inactive).
Regarding `CCc1cc(C(=O)OC)c(NC(=O)CC2Sc3ccc(C(F)(F)F)cc3NC2=O)s1` (configuration not stated), the max response is 0.357% (inactive).
